For test [1], the target named is Androgen receptor (Homo sapiens) (UniProt P10275). Nature of the test: qHTS assay to identify small molecule antagonists of the androgen receptor (AR) signaling pathway using the MDA cell line in the presence of 0.5 nM R1881 (AID 1259243). Further: nearly all actives have a fitted effect of over 50% in size. Further: potency means the concentration at half of the fitted maximal effect. A digest of the protocol:
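Reporter cells cultured without CO2 receive test chemicals, then 0.5 nM R1881 final; after 16 hr at 37C, ONE-Glo is added and light output recorded.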
A general note: Quantitative high-throughput screening tests each substance at several concentrations.

Test [2] deals with Estrogen receptor (Homo sapiens) (UniProt P03372). Kind of test: qHTS assay to identify small molecule antagonists of the estrogen receptor alpha (ER-alpha) signaling pathway using the BG1 cell line in the presence of 0.1 nM 17-beta-estradiol (AID 1259244). Further: nearly all actives have a fitted effect of over 50% in size. Further: potency means the concentration at half of the fitted maximal effect. Summed up: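 Estradiol at 0.1 nM (final) stimulates the endogenous ER-alpha of VM7Luc4E2 cells carrying an ERE-driven luciferase; compounds are co-incubated 22 h at 37C and luciferase output quantified by luminescence.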
Estrogen receptor (Homo sapiens), sequence (P03372 whole entry, looked up): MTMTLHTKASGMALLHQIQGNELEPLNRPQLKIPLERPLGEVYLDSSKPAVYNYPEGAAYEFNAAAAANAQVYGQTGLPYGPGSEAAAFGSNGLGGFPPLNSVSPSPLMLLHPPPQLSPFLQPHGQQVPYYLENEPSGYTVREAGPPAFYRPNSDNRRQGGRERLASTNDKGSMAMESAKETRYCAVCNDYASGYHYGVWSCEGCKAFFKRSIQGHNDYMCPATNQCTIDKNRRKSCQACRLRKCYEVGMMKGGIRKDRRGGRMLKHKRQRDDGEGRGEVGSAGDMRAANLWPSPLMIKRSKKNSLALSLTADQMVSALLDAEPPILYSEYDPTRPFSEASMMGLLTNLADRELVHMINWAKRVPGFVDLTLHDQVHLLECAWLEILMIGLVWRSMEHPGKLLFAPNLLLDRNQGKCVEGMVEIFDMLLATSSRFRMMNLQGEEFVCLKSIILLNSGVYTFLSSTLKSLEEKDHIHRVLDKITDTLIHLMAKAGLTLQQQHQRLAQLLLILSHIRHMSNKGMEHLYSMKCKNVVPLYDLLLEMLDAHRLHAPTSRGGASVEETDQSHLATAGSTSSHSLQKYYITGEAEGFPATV

Test [3] is described as follows: qHTS assay to identify small molecule phospholipidosis (PLD) inducers (AID 1259344; active means well fitted curve in the direction sought with a large enough effect; an effect the other way counts as inactive or inconclusive; further: on the % scale 0 is the no-effect control and ±100 the full control effect). A digest of the protocol: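 HepG2 cells, 900/well, treated with compound plus LipidTOX Red for 24 h at 37 C; amiodarone positive and DMSO negative controls. Fixed with paraformaldehyde/Hoechst, then high-content imaging scored LipidTOX pit count and integrated intensity per well and per cell.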

Test [4] can be described thus: qHTS assay to identify small molecule HDAC inhibitors (AID 1259364). Further: potency means the concentration at half of the fitted maximal effect.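 Further: wild-type HCT-116 cells with endogenous class I/II HDAC activity; nearly all actives have a fitted effect of over 45% in size.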 A digest of the protocol:
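Read-out: luminescence of HDAC-Glo I/II reagent, 30 min RT, reflecting class I/II deacetylase activity in whole HCT-116 cells pre-exposed 2 h to DMSO-dissolved compounds.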

A short description of test [5]: qHTS assay to identify small molecule HDAC inhibitors - cell viability counter screen (AID 1259365). Further: nearly all actives have a fitted effect of over 50% in size. Further: potency means the concentration at half of the fitted maximal effect. Summed up: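 Wild-type HCT-116 cells were seeded at 1,500 per well, incubated overnight at 37 C, then exposed to compounds in DMSO for 2hr. Viability was read by CellTiter-Glo luminescence after 30min at room temperature.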
Test [6] can be described thus: qHTS assay to identify small molecule agonists of the sonic hedgehog signaling (Shh) pathway - cell viability counter screen (AID 1259366). Further: nearly all actives have a fitted effect of over 50% in size. Further: potency means the concentration at half of the fitted maximal effect. Summed up:
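NIH/3T3-derived 3T3 Gli1-Luc cells (stable Gli1-responsive firefly luciferase reporter) were seeded, rested 4 hr at 37 C/5% CO2, then exposed to compounds in DMSO for 24 hr; viability was read by CellTiter-Fluor fluorescence in the same wells.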

Test [7] is described as follows: qHTS assay to identify small molecule antagonists of the sonic hedgehog signaling (Shh) pathway - cell viability counter screen (AID 1259367). Further: nearly all actives have a fitted effect of over 55% in size. Further: potency means the concentration at half of the fitted maximal effect. Summed up:
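NIH/3T3-derived Gli1-Luc reporter cells, 2,000/well, plated 4 hr before compound addition, then stimulated with conditioned medium for 24 hr at 37C. Viability measured in the same wells by CellTiter-Fluor fluorescence, reagent added at 23 hr for 1 hr.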

Test [8] in a line: qHTS assay to identify small molecule agonists of the sonic hedgehog signaling (Shh) pathway (AID 1259368; calls by dose curve; further: series mostly up to about 92 µM; on the % scale 0 is the no-effect control and ±100 the full control effect; nearly all actives have a fitted effect of over 15% in size). A digest of the protocol:
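A Gli1 transcriptional response element controlled firefly luciferase in 3T3Gli1-Luc cells. Compounds and a positive control were added 4 hr after plating, and cells were incubated a further 24 hr at 37 C before luminescence detection.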

Test [9] is described as follows: qHTS assay to identify small molecule antagonists of the sonic hedgehog signaling (Shh) pathway (AID 1259369; calls by dose curve; further: potency means the concentration at half of the fitted maximal effect; nearly all actives have a fitted effect of over 45% in size). A digest of the protocol:
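For antagonist detection, the reporter line received test compounds together with conditioned medium, incubated 24hr at 37 C, 5% CO2, then luminescence was recorded following 30min room-temperature luciferase reagent incubation.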

The nature of test [10]: qHTS assay to identify small molecule agonists of the estrogen receptor beta (ER-beta) signaling pathway - cell viability counter screen (AID 1259380). Further: nearly all actives have a fitted effect of over 30% in size. Further: potency means the concentration at half of the fitted maximal effect. Summed up: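 CellTiter-Glo read, 30 min RT, same wells as bla assay; cells ER-beta-UAS-bla HEK293T; 16 hr compound, 37C; medium 2% charcoal-stripped FBS.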
Test [11] concerns the target Androgen receptor (Homo sapiens) (UniProt P10275). Kind of test: qHTS assay to identify small molecule agonists of the androgen receptor (AR) signaling pathway in the presence of an antagonist (AID 1259381; calls by dose curve; further: on the % scale 0 is the no-effect control and ±100 the full control effect; nearly all actives have a fitted effect of over 15% in size). Summed up:
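Test compounds at 15 concentrations were incubated for 16hr with MDA-kb2 reporter cells in presence of 3.0uM nilutamide (final). Signal: ONE-Glo luciferase luminescence.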

Test [12] is described as follows: qHTS assay to identify small molecule antagonists of the estrogen receptor beta (ER-beta) signaling pathway - cell viability counter screen (AID 1259382). Further: nearly all actives have a fitted effect of over 55% in size. Further: potency means the concentration at half of the fitted maximal effect. Summed up: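 In this multiplexed counter screen, cells were seeded at 2,000 per well in medium with 2% charcoal-stripped FBS and incubated 6 hr before compound and 1nM final E2 were added. Sixteen hours later, ATP-based luminescence reported viability.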

Test [13] addresses Estrogen receptor (Homo sapiens) (UniProt P03372). Nature of the test: qHTS assay to identify small molecule agonists of the estrogen receptor alpha (ER-alpha) signaling pathway in the presence of an antagonist (AID 1259383; calls by dose curve; further: top concentration of the series differs between compounds; on the % scale 0 is the no-effect control and ±100 the full control effect; nearly all actives have a fitted effect of over 15% in size). A digest of the protocol: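 Stably transfected VM7Luc4E2 reporter cells, kept 5 days in charcoal-stripped serum, received ICI-182,780 at 10.0nM final before compound addition. Following 22hr incubation at 37C and 5% CO2, luciferase signal was read by luminescence.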

Test [14] can be described thus: qHTS assay to identify small molecule agonists or antagonists of the thyroid stimulating hormone receptor (TSHR) signaling pathway - wild type cell line counter screen (AID 1259384; calls by dose curve; further: on the % scale 0 is the no-effect control and ±100 the full control effect). Summed up: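 Wild-type Hek293 cells, 800/well, 18 h at 37C, then compound with Ro20-1724 for 30 min RT. cAMP by HTRF (cAMP-d2/anti-cAMP cryptate), 1 h RT, fluorescence read. 15 concentrations, triplicates.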

Test [15] is described as follows: qHTS assay to identify small molecule agonists of the estrogen receptor alpha (ER-alpha) signaling pathway in the presence of an antagonist - cell viability counter screen (AID 1259386).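 Further: cells exposed to compounds for 22 h at 37 °C before the viability read; nearly all actives have a fitted effect of over 30% in size.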 Further: potency means the concentration at half of the fitted maximal effect. A digest of the protocol: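 Viability counter screen using VM7Luc4E2 (full-length ER-alpha, four ERE-luciferase). The cells were treated with compounds alongside ICI-182,780 10.0nM for 22hr, and live-cell protease fluorescence was quantified with CellTiter-Fluor.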

Test [16] addresses Progesterone receptor (Homo sapiens) (UniProt P06401). Nature of the test: qHTS assay to identify small molecule agonists of the progesterone receptor (PR) signaling pathway (AID 1346784; calls by dose curve; further: on the % scale 0 is the no-effect control and ±100 the full control effect; nearly all actives have a fitted effect of over 30% in size). Summed up:
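PR-UAS-bla HEK 293T cells carrying a UAS-driven beta-lactamase reporter were seeded in medium with 2% charcoal-stripped FBS, preincubated 6 hr at 37C, then exposed to compounds in DMSO for 16 hr; agonism was read by LiveBLAzer B/G FRET fluorescence.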

Test [17] can be described thus: qHTS assay to identify small molecule agonists of the androgen receptor (AR) signaling pathway in the presence of an antagonist - cell viability counter screen (AID 1259379). Further: nearly all actives have a fitted effect of over 25% in size. Further: potency means the concentration at half of the fitted maximal effect. Summed up: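 Seed MDA-kb2 at 3,000 cells/well; incubate 5 hr, 37C, 0% CO2. Add nilutamide to 3.0uM final, then pin compounds at 15 concentrations. Incubate 16 hr. Add CellTiter-Fluor at 15 hr, read fluorescence after 1 hr.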

Test [18] deals with Thyrotropin receptor (Homo sapiens) (UniProt P16473). Nature of the test: qHTS assay to identify small molecule antagonists of the thyroid stimulating hormone receptor (TSHR) signaling pathway (AID 1259385; calls by dose curve; further: on the % scale 0 is the no-effect control and ±100 the full control effect; nearly all actives have a fitted effect of over 20% in size). A digest of the protocol: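 TSHR-HEK293 cells (800/well) plated 18 h, then compounds with Ro20-1724 and TSH at 1.5 ng/mL final, 30 min at room temperature. cAMP quantified by HTRF (cAMP-d2/anti-cAMP-cryptate, 1 h); 15 concentrations in triplicate.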
Thyrotropin receptor (Homo sapiens), sequence (P16473 whole entry, looked up): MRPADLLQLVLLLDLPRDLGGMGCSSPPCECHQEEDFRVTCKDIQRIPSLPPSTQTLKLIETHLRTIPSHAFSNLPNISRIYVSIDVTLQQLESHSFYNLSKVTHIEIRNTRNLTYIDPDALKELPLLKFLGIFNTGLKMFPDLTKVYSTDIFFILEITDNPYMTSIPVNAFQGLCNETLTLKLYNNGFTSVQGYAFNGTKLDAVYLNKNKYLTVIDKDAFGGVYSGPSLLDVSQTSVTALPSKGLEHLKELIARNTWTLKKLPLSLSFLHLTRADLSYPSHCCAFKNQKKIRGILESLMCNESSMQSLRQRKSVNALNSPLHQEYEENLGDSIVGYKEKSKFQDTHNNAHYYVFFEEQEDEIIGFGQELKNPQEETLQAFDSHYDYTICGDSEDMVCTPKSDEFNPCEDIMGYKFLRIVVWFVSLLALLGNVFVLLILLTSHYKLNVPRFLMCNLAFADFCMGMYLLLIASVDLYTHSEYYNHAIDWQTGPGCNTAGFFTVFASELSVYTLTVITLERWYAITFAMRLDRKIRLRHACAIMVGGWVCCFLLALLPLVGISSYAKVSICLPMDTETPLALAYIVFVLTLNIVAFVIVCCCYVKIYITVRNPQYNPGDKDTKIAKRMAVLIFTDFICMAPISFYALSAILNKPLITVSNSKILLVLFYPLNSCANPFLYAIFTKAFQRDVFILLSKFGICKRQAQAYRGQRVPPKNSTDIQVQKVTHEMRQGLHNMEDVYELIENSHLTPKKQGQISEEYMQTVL

For test [19], the target named is Estrogen receptor beta (Homo sapiens) (UniProt Q92731). Nature of the test: qHTS assay to identify small molecule agonists of the estrogen receptor beta (ER-beta) signaling pathway (AID 1259377; active means well fitted activation curve with a large enough effect in the signal ratio in the repeat runs, not every such curve was filed as active; the % refers to the signal ratio; further: on the % scale 0 is the no-effect control and ±100 the full control effect). A digest of the protocol:
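ER-beta-UAS-bla HEK293T (GripTite) cells carrying a UAS-driven beta-lactamase reporter, in medium with 2% charcoal-stripped FBS, were exposed to compounds for 16 hr at 37C; LiveBLAzer B/G FRET substrate was then added and fluorescence read after 2 hours at room temperature.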

For test [20] the target is unchanged. Kind of test: qHTS assay to identify small molecule antagonists of the estrogen receptor beta (ER-beta) signaling pathway (AID 1259378; active means well fitted inhibition curve with a large enough effect in the signal ratio in the repeat runs, not every such curve was filed as active; the % refers to the signal ratio; further: on the % scale 0 is the no-effect control and ±100 the full control effect). A digest of the protocol:
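ER-beta-UAS-bla HEK293T cells in 2% charcoal-stripped FBS medium treated with compound plus 1nM final 17-beta-estradiol for 16 hr at 37C. Beta-lactamase reporter read by FRET substrate fluorescence after 2 hours at room temperature.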

From PubChem BioAssay (Tox21) come the findings set out here.

Values without a mark were called inactive. Results filed as inconclusive are left out. Activity calls are given as the source filed them. Unless noted, the call rests on the fitted dose curve; in most records, active means well fitted curve in the direction sought with a large enough effect in the repeat runs; inconclusive means weak or mixed curves; inactive means no such curve, though single readings can be large; an effect the other way counts as inactive or inconclusive.

Estrogen receptor beta (Homo sapiens), sequence (Q92731 whole entry, looked up): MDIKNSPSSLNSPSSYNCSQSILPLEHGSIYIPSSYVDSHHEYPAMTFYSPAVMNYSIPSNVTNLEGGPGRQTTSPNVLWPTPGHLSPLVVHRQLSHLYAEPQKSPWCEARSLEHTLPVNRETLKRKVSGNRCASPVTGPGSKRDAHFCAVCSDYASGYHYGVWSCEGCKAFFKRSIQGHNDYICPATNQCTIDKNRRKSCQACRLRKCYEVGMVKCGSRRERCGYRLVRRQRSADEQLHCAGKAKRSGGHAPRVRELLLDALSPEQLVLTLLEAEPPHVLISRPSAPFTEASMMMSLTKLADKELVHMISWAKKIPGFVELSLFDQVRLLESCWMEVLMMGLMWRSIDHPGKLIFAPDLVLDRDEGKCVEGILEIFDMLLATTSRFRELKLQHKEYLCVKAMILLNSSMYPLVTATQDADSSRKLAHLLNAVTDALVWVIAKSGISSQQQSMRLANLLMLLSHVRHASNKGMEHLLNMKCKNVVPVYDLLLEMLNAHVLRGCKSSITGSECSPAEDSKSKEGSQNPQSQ
Androgen receptor (Homo sapiens), sequence (P10275 whole entry, looked up): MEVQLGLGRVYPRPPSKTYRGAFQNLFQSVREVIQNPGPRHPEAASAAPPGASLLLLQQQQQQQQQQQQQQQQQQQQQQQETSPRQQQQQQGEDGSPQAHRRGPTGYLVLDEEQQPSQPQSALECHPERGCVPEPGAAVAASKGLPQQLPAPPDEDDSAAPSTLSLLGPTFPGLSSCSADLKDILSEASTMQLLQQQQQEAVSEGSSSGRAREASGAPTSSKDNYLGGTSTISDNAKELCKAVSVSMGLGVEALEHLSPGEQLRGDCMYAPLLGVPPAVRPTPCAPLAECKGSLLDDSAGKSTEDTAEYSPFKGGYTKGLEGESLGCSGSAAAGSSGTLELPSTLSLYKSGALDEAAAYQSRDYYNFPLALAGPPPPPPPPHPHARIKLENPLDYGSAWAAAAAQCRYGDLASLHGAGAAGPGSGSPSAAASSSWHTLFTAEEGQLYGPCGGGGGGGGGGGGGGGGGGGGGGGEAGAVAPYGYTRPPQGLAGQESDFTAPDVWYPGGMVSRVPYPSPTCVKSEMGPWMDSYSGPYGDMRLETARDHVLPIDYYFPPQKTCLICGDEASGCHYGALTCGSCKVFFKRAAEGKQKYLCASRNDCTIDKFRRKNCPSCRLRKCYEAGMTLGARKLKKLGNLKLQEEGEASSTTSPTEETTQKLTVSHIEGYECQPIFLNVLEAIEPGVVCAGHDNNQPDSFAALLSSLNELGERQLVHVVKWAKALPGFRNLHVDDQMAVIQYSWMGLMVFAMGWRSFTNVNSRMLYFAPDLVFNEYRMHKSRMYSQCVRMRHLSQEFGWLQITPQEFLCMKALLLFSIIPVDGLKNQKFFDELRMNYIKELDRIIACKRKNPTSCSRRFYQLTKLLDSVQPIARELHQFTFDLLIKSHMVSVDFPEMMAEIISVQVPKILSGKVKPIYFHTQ
Progesterone receptor (Homo sapiens), sequence (P06401 whole entry, looked up): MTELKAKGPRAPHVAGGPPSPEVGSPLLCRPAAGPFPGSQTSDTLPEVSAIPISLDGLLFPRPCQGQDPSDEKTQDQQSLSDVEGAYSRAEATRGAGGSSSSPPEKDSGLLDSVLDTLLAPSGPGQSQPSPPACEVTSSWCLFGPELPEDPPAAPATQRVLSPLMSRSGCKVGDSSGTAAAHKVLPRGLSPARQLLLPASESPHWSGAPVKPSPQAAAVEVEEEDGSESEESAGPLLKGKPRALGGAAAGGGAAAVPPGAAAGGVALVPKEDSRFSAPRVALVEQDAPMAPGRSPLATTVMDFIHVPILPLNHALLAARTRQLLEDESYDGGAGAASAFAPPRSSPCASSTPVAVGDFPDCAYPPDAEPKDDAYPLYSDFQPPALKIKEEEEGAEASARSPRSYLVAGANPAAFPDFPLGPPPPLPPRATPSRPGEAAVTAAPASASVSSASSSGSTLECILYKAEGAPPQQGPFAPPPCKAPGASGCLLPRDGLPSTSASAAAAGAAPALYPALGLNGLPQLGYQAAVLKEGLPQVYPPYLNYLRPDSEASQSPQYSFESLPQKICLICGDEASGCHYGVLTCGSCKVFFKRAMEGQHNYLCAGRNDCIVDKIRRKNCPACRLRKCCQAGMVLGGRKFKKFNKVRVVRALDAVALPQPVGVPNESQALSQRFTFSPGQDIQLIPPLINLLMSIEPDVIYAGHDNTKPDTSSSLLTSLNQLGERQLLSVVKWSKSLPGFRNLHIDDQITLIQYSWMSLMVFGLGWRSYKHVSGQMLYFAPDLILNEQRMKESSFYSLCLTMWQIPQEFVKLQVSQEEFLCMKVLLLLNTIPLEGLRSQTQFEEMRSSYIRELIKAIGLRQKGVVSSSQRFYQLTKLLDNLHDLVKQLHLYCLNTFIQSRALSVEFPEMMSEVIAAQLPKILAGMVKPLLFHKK

Turning to `[O-][n+]1ccccc1SSc1cccc[n+]1[O-]`, the Potency was 0.291 µM (active) in [1]; 0.13 µM (active) in test [2]; 1.83 µM (active) in [4]; 0.13 µM (active) in [6]; 0.291 µM (active) in test [7]; 0.164 µM (active) in test [9]. Moreover, the values for the Potency in test [10], in test [12] and in [15] were 0.092 µM (active), 0.13 µM (active) and 8.2 µM (active), respectively. Moreover, in test [3], the Potency result was “inactive”. Besides, the activity change, negative = cytotoxicity in [5] was 12.3% [at 19 µM]. Also, the activity change in test [8] is -7.63% [at 18.9 µM, active compounds read high]. Moreover, the activation is -7.58% [at 19 µM] in [11], 3.22% [at 19 µM] in test [13] and -12.3% [at 19 µM] in [16]. Moreover, the cAMP activity change in test [14] was 5.78% [at 18.9 µM].
Consider `[Cl][Bi]([Cl])([c]1ccccc1)([c]1ccccc1)[c]1ccccc1`, for which the Potency in [1] is 13.6 µM (active); in test [2] it was 4.83 µM (active); in test [6], 0.108 µM (active); in [7] it was 0.136 µM (active); in test [9], 0.0242 µM (active); in [17], 60.8 µM (active). For the same compound, the Potency in test [10] was 24.2 µM (active); in test [12] it was 8.58 µM (active); in test [15] it was 24.2 µM (active). Further, the Potency result in test [4], in test [5], in [8], in test [11], in test [13] and in test [18] was “inactive” throughout.
In the case of `NNc1nc(-c2ccc([N+](=O)[O-])cc2)cs1`, the Potency in test [1] is 17.2 µM (active); in [2], 48.6 µM (active); in test [4], 17.2 µM (active); in [7] it was 48.6 µM (active); in test [17] it was 48.6 µM (active); in test [15] it was 24.3 µM (active). For the same compound, the Potency result in test [5], in [6], in test [8], in test [19], in test [11] and in test [12] was “inactive” throughout. Further, the Potency result in test [13] is “inactive”.
As to `CN(C)CCCOC1(Cc2ccccc2)CCCCCC1`, the Potency result in test [1], in test [2], in test [4], in [5], in [6] and in test [7] was “inactive” throughout. Besides, the Potency entry in test [8], in [19], in test [20], in test [17], in test [11] and in test [12] was “inactive” in each case. Also, the Potency entry in [15] was “inactive”. Besides, the outcome in [14] was inactive.
Take `CN(C)c1ccc(C2(c3ccc(N(C)C)cc3)OC(=O)c3cc(N(C)C)ccc32)cc1`: the Potency result in [1], in test [2], in [4], in test [5], in test [6] and in test [8] was “inactive” throughout. In addition, the Potency result in test [20], in [17], in [10], in test [11], in [12] and in [13] was “inactive” each time. The Potency result in test [15] is “inactive”. In addition, the result in test [14] was inactive.
`COc1cc(-c2nc(NC(=O)c3cc4cc(C)cc(C)c4n3CC(=O)O)sc2CCC2CCCCC2)c(OC)cc1Cl`: the Potency in test [1] is 56 µM (active); in [5], 25 µM (active); in test [10], 19.9 µM (active); in test [12] it was 39.7 µM (active). The Potency result in test [2], in test [4], in [6], in test [8], in test [19] and in test [11] was “inactive” in each case. The Potency entry in test [13], in [15] and in test [16] was “inactive” in each case. Further, in test [14], the compound was called inactive.
Turning to `CCCC(=O)OC[C@@H](OC(=O)CCC)[C@@H](OC(=O)CCC)[C@H](Cn1c2nc(=O)[nH]c(=O)c-2nc2cc(C)c(C)cc21)OC(=O)CCC`, the Potency in [1] is 16.8 µM (active); in test [2] it was 26.6 µM (active); in [9] it was 2.37 µM (active); in [10], 16.8 µM (active). The Potency result in [3], in test [4], in [5], in [8], in test [17] and in [11] was “inactive” each time. The Potency result in test [12], in [13] and in [18] was “inactive” in each case. The compound was classed as inactive in [14].
